Drawing on ChEMBL document CHEMBL4513135, “CO-ADD screening of IQOG CSIS (Spain) compounds”, this text covers Inhibition for 39 compounds.

One assay relates to Staphylococcus aureus. The conditions noted are these: Concentration 32 ug.mL-1; ASSAY_TEST Inhibition of Bacterial Growth; detection method Absorption (OD600); MEDIA CAMHB; plate type 384well; NBS; CORNING #3640; time 18 hr.
A further assay has as its system Escherichia coli. The note with it: Concentration 32 ug.mL-1, ASSAY_TEST Inhibition of Bacterial Growth, detection method Absorption (OD600), MEDIA CAMHB, plate type 384well, NBS, CORNING #3640, time 18 hr.

Several values for one entry are separate records, joined by “and”; a condition that tells them apart may be missing. Equal values may be shown once. Entries with a potency or affinity are not part of this list.

Consider `NNC(=O)c1cccnc1` [NICOTINIC ACID HYDRAZIDE], for which the Inhibition amounted to 11.6% with Staphylococcus aureus and 15.76% in the assay with Escherichia coli. `CCOC(=O)C1=C(C)NC(=O)CC1c1ccccc1` (configuration not stated): the Inhibition in the assay on Staphylococcus aureus is given as 39.69%; with Escherichia coli, -3.27%. Consider `Cl.ClCCN1CCCCC1`, for which the results for the Inhibition in the assay with Staphylococcus aureus and with Escherichia coli were 28.78% and 20.05%, respectively. Turning to `COc1ccc(C=C(C#N)C#N)cc1OC`, the Inhibition with Staphylococcus aureus is 14.77%; with Escherichia coli, 13.47%. For `Cc1ccc(S(=O)(=O)N2[C@H]3CC[C@@H]2CC3)cc1`, in that order: 28.46% and -2.06%.

For `Cc1nc(N)c(C#N)cc1C(=O)O`, the Inhibition is given as 4.41% with Staphylococcus aureus and -9.15% with Escherichia coli. For `C#CCN1CCc2nc3nc(OC)c(C#N)cc3c(N)c2C1`, in that order: 26.45% and -2.8%. For the compound `NNC(=O)c1cn(Cc2ccccc2)c2ccccc12`, the Inhibition worked out at 1.65% in the assay on Staphylococcus aureus and 1.53% in the assay on Escherichia coli. In the case of `CN1CC=C(c2cccn2C)CC1`, the results for the Inhibition with Staphylococcus aureus and in the assay on Escherichia coli were 10.32% and 19%, respectively. Turning to `[N-]=[N+]=NCC(=O)c1ccc(Br)cc1`, the results for the Inhibition with Staphylococcus aureus and with Escherichia coli were 26.38% and 9.41%, respectively.

`CN(C)C(=O)Oc1ccc(CCl)c2cccnc12`: the Inhibition with Staphylococcus aureus is 22.39%; in the assay on Escherichia coli, -10.05%.

Regarding `C#CCN(C)Cc1cc2cc(OC(=O)N(C)C)ccc2n1C`, the Inhibition in the assay with Staphylococcus aureus is -2.15%; in the assay with Escherichia coli it was -5.14%.

With `Cl.ClCCN1CCCC1`, the Inhibition was determined as 22.74% in the assay on Staphylococcus aureus and 7.3% in the assay with Escherichia coli.

Turning to `NNCCCc1c[nH]c2ccccc12.O=C(O)/C=C/C(=O)O`, the Inhibition in the assay with Staphylococcus aureus is given as 18.22%; in the assay on Escherichia coli, 27.72%. As for `CC1CC(=O)Nc2nc3c(c(N)c21)CCCC3` (configuration not stated), the Inhibition was 27.94% with Staphylococcus aureus and -10.32% in the assay on Escherichia coli. As for `C#CCN(C)Cc1cc2cc(OCCCC3CCN(Cc4ccc(OC(=O)N(C)C)c5ncccc45)CC3)ccc2n1C`, the Inhibition is listed as 11.25% in the assay on Staphylococcus aureus and -10.82% in the assay with Escherichia coli. Regarding `OCC(Cc1cnc[nH]1)NCc1ccccc1` (configuration not stated), the Inhibition with Staphylococcus aureus was 6.92%; with Escherichia coli, 2.95%. For `C#CCN1CCc2nc(N)c(C#N)c(-c3ccccc3)c2C1`, the Inhibition with Escherichia coli (32 ug/mL) is -14.9% and -16.29%. For the compound `CCOC(=O)c1cc2cc(OC(=O)NC3CCN(Cc4ccccc4)CC3)ccc2[nH]1`, the Inhibition with Staphylococcus aureus is 20.68%; with Escherichia coli, -6.09%. Consider `O=C(CBr)NCc1ccccc1`, for which the Inhibition was 46.96% with Staphylococcus aureus and 14.62% in the assay with Escherichia coli. In the case of `N#CCC(=O)c1ccccc1`, the results for the Inhibition in the assay with Staphylococcus aureus and with Escherichia coli were 30.68% and 18.52%, respectively. Turning to `N#Cc1cc(C#N)c(N2C3CCC2CC3)nc1N`, the Inhibition is on record as -1.36% in the assay with Staphylococcus aureus and 10.18% with Escherichia coli. The like results for `Nc1c2c(nc3c1C(c1ccccc1)CC(=O)N3)CCCC2` (configuration not stated) were, in that order, 28.94% and 0.15%.

Regarding `COc1cc(C2C(C#N)=C(N)Oc3c2ccc2ccccc32)cc(OC)c1OC` (configuration not stated), the Inhibition came out at 6.42% in the assay with Staphylococcus aureus and 8.07% in the assay with Escherichia coli. Regarding `CCOC(=O)C1=C(C)OC(=O)CC1c1ccccc1` (configuration not stated), the Inhibition is listed as 23.21% in the assay on Staphylococcus aureus and -9.36% in the assay with Escherichia coli.

For `O=C(N1[C@H]2CC[C@@H]1C(c1nnn[nH]1)C2)C(F)(F)F` (some centres not stated), the figures for the Inhibition in the assay on Staphylococcus aureus and in the assay with Escherichia coli were 26.59% and -6.69%, respectively.

With `N#CC(C#N)=Cc1ccc(Cl)cc1`, the Inhibition is on record as 7.12% in the assay on Staphylococcus aureus and 5.89% with Escherichia coli. For `Cc1ccc(C=C(C#N)C#N)cc1`, in that order: 8.41% and 8.38%. Regarding `Nc1c2c(nc3ccccc13)CCN(Cc1ccccc1)C2`, the Inhibition in the assay with Staphylococcus aureus turned out to be 9.97%; with Escherichia coli it was 1.56%. On to `C#CCN1CCc2nc3ncccc3c(N)c2C1.Cl`, for which the Inhibition is listed as 20.08% in the assay with Staphylococcus aureus and -15.24% in the assay on Escherichia coli. As to `COc1ccc2c(c1)cc(C[N+](C)(C)C)n2C.[I-]`, the results for the Inhibition in the assay on Staphylococcus aureus and with Escherichia coli were 13.5% and 12.23%, respectively. Turning to `CCOC(=O)C1=C(OC)OC(=O)CC1c1ccccc1` (configuration not stated), the Inhibition in the assay with Staphylococcus aureus was 39.56%; in the assay on Escherichia coli, -6.33%. In the case of `Cc1ccccc1C=C(C#N)C#N`, the Inhibition in the assay with Staphylococcus aureus is recorded as 3.49%; in the assay on Escherichia coli, 0.38%. The like results for `CN1CC=C(c2cccn2C)CC1.Cl` were, in that order, 10.31% and 19.65%. The like results for `C#CCN1CCc2nc3nc(Cl)c(C#N)cc3c(N)c2C1` were, in that order, 26.25% and -10.74%.

With `C#CCN(C)Cc1cc2cc(OCc3ccc(OC(=O)N(C)C)c4ncccc34)ccc2n1C`, the Inhibition is given as 7.52% with Staphylococcus aureus and -14.26% in the assay with Escherichia coli. In the case of `CCOc1nc2nc(C)c(C(=O)O)cc2c(-c2ccccc2)c1C#N`, the Inhibition is given as 17.86% in the assay with Staphylococcus aureus and -10.47% in the assay on Escherichia coli. As to `CCOC(=O)c1cn(Cc2ccccc2)c2ccccc12`, the Inhibition with Staphylococcus aureus is 3.83%; in the assay on Escherichia coli, -2.16%.

Consider `CNCc1cn(C)c2ccc(OC)cc12.Cl`, for which the Inhibition was 14.24% in the assay with Staphylococcus aureus and 17.26% in the assay with Escherichia coli.
